In the library only some 2.2% were active in any assay of this set; here they are far more common.
Mot1-301 SUMO – yeast Mot1-301 growth rescue at high temperature, primary screen, SUMOylation pathway inhibitor project, S. cerevisiae, ATP luminescence, 38.5C; S. cerevisiae Mot1-301 growth rescue; percent above DMSO median, 100 means doubled; growth rescue, % at 18.8 µM; 1% of 320,000 active;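 active = every valid replicate shows activation above 250% relative to neutral control wells; inactive = the rest, any valid replicate at or below 250%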;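 also: OY570 slx delta 5 strain wells were the positive control but not used for scaling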
p-CIP stab down – p/CIP-EGFP fusion destabilizers, primary screen, fluorescence, F442A cells; 16 h; decrease of EGFP signal, % at 10 µM; 0.01% of 290,000 active; Q05BA5;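 active = EGFP signal decrease of at least 30% at 10 µM or well 3 SD below plate mean, unless failing retest; inactive = the rest, including hits failing retest or dose response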
Target sequence (Q05BA5 1-1403): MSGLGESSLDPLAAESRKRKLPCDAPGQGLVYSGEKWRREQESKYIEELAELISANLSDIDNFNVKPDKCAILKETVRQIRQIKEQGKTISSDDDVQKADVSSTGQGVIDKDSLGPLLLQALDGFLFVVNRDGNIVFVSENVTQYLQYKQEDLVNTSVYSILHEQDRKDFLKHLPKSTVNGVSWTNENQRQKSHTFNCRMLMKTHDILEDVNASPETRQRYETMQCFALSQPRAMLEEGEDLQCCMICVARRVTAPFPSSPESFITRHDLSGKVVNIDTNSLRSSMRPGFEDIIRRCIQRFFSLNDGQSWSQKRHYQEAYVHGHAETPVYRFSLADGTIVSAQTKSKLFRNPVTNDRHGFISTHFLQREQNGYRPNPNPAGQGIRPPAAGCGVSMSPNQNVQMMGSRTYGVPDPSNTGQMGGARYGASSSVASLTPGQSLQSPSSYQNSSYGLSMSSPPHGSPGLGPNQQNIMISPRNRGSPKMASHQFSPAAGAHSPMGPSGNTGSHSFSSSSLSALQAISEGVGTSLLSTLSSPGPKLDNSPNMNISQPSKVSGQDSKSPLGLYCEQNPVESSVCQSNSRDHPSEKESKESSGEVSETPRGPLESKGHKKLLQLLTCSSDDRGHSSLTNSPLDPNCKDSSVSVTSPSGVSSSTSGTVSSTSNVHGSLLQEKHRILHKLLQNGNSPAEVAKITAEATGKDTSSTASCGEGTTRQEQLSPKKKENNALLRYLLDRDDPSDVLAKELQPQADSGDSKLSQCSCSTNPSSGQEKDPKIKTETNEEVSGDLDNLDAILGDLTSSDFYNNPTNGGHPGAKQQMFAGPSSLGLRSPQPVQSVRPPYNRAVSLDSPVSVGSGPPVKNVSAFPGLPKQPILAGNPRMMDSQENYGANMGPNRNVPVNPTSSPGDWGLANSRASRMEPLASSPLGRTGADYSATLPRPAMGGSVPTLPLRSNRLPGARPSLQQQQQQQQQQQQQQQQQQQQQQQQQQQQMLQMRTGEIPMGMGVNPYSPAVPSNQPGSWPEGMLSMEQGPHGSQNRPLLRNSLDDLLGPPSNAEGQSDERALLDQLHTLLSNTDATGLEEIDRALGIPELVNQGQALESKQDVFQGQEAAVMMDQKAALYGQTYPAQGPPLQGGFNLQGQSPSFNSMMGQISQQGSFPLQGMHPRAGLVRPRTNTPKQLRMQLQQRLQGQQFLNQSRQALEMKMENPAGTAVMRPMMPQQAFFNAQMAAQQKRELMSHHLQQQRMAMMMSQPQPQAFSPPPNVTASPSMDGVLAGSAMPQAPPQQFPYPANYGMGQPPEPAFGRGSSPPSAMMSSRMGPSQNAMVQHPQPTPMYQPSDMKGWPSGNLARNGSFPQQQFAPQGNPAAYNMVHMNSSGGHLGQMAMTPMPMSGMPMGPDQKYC
PHOSPHO1 inh – PubChem AID 1565; Phosphoethanolamine/phosphocholine phosphatase (Homo sapiens), Q8TCT1; recombinant PHOSPHO1, absorbance phosphatase assay; inhibition, % at 13.3 µM; 1.1% of 290,000 active; in the data active = inhibition above about 60%
PvdQ inh – P. aeruginosa PvdQ acylase inhibitors, primary screen, biochemical, fluorescence, plate reader and imaging, single point; inhibition, % at 10 µM; purified PvdQ acylase; PvdQ acylase [Pseudomonas aeruginosa LESB58]; AID 488965, 2010; 0.063% of 340,000 active; in the data active = inhibition above about 30%, passing the limit was not always enough; inconclusive = no clear call, values can overlap the other calls;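 also: 0% = vehicle neutral wells and 100% = reference inhibitor wells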
JMJD2C inh – inhibitors of GASC-1 histone demethylase, primary screen, biochemical, fluorescence, DELFIA europium; inhibition, % at 2.35 µM; 0.069% of 330,000 active; AID 2099, 2009; Lysine-specific demethylase 4C (Homo sapiens), Q9H3R0; GST-JMJD2C(1-420) H3K9me3 demethylation;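 active = more than half of a compound's replicate wells show inhibition beyond 50%, single wells judged on their own value; inconclusive = some, but no more than half, of replicates pass 50% inhibition; inactive = no replicate passes 50% inhibition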;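 also: signal counts dimethyl H3K9 product captured on neutravidin plate; 0% = median of DMSO wells and 100% = 0.3 times that DMSO median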
HDAC3 inh – HDAC3 deacetylase inhibitors, primary screen, biochemical, fluorescence, cell-free homogeneous | AID 2718, 2010 | Histone deacetylase 3 (Homo sapiens), O15379 | 0.15% of 320,000 active | inhibition, % at 8.3 µM | recombinant HDAC3, fluorogenic peptide/trypsin coupled; in the data active = inhibition above about 26%, passing the limit was not always enough; inconclusive = no clear call, values can overlap the other calls
Mot1 SUMO dose – growth restoration of Mot1-301 yeast on galactose, dose response, SUMO pathway inhibitor project, whole organism, S. cerevisiae, ATP luminescence, cherry-picked samples | shares compounds with Mot1-301 SUMO | AID 493004, 2010 | 2,300 tested, under 10 active | growth activity, percent, % at 42 µM | S. cerevisiae Mot1-301 galactose growth, 24 h; -100 = growth of slx-deleted rescue strain;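 active = Signal drops as the depositor expects, and the fitted half-maximal dose is no more than ten times the top valid tested dose; inconclusive = Poor fit, or a flat curve whose signal drops by 30% to 70%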;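 also: more negative values mean stronger growth rescue toward the control strain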
* = called active by the depositor; ? = inconclusive; . = not tested or not shown; + = active, no number; [ ] = dose if it differs, or a comment.

SMILES	Mot1-301 SUMO	p-CIP stab down	PHOSPHO1 inh	PvdQ inh	JMJD2C inh	HDAC3 inh	Mot1 SUMO dose
Cc1ccc(S(=O)(=O)N(C)CC(=O)O/N=C(\N)c2ccccn2)cc1	399*	-15	3	-19	127	-2	1
FC(F)(F)c1cccc(-c2cc(C3CCNCC3)[nH]n2)c1	-5	12	31	-10	1	6	.
C=CC(=O)NC1CC2CCC1(C)C2(C)C (stereo not drawn)	459*	-14	3	-7	2	-7	1
CCOC(=O)Cn1c(=O)n(Cc2ccco2)c(=O)c2ccc(C(=O)NCCc3ccccc3)cc21	370*	-9	9	-20	-12	10	0
CC1(C)C(=O)Nc2ccccc2N1C(=O)COC(=O)c1cccnc1	-16	.	.	8	.	-4	.
COC(=O)c1ccc(N2C(=O)CC(NCc3ccccc3)C2=O)cc1 (stereo not drawn)	+	-17	0	2	-14	4	1
C=CC(C)n1c(Br)nc2c1c(=O)[nH]c(=O)n2C (stereo not drawn)	27	-12	4	-10	11	3	.
CCc1ccc(C(=O)/C=C/Nc2ccc(S(=O)(=O)Nc3cnc4ccccc4n3)cc2)cc1	-23	-11	30	-11	4	1	.
C=CCNc1nnc(SC2CC(=O)N(c3ccc(OCCC)cc3)C2=O)s1 (stereo not drawn)	+	-3	100*	2	8	-9	-2
CC(=O)Nc1ccc(OCCCNC(=O)c2c(-c3ccccc3)noc2C)cc1	8	-12	3	12	-11	8	.
COc1ccc2c(c1)C(=O)N1[C@H]3c4cc(OC)ccc4OC[C@@H]3[C@H](c3ccccc3)[C@]1(C)C(=O)N2	150	.	.	-23	5	4	.
Cc1ccc(NC(=S)N2CCN(Cc3ccc4c(c3)OCO4)CC2)c(C)c1	378*	.	.	-5	-6	2	0
CCC(C)(C)n1nnnc1C(c1cc2cc3c(cc2[nH]c1=O)OCO3)N1CCCCC1 (stereo not drawn)	-1	-7	42	-17	4	8	.
C=CCNc1sc(C(=O)C(C)(C)C)c(N)c1C#N	-3	-9	-24	-3	5	5	.
COc1ccc(NC2CCCN(C(=O)c3csc(C)n3)C2)cc1 (stereo not drawn)	774*	2	29	-2	-11	4	2
CCc1ccc(/C=N/NC(=O)c2nnn(-c3nonc3N)c2CN2CCOCC2)cc1	-19	-10	18	-11	3	8	.
O=C(Nc1ccsc1C(=O)O)c1cccc(C(F)(F)F)c1	968*	-11	6	-11	-1	5	0
Clc1ccc(Cl)c(-c2nn3c(COc4ccccc4)nnc3s2)c1	-2	28	52	-13	7	-2	.
Cc1cc(C)c(O)c(N)c1	.	-14	20	.	.	.	.
O=C(CSc1nnnn1-c1cccc2c1CCCC2)N1CCCC1	1	1	-8	-13	-3	0	.
Cc1ccc(NC(=O)CC2CS(=O)(=O)CC2CC(=O)Nc2ccc(C)c(C)c2)cc1C (stereo not drawn)	440*	-2	24	-10	-6	0	0
O=C(Nc1ccc(Cl)cc1)c1cc2nc(-c3ccco3)cc(C(F)(F)F)n2n1	-14	-6	6	-1	6	-5	.
O=C(O)CCCN1C(=O)/C(=C\c2ccco2)SC1=S	.	-13	-50	-5	-13	.	.
Cc1cccc(NC(=O)C2Cc3ccccc3O/C2=N\O)c1 (stereo not drawn)	8	-7	37	-16	-16	-4	.
c1ccc(-c2csc(NC3CCCCC3)n2)cc1	923*	20	0	6	6	5	0
SMILES	Mot1-301 SUMO	p-CIP stab down	PHOSPHO1 inh	PvdQ inh	JMJD2C inh	HDAC3 inh	Mot1 SUMO dose
Cc1cc(=O)n2nc(N3CCC(C(=O)NCc4ccccc4)CC3)sc2n1	92	0	33	6	-10	8	.
C=CCc1ccc(OCCCCOc2ccc(C(=O)O)cc2)c(OC)c1	4	-4	24	-4	-3	3	.
O=C(NNC(=O)c1ccc(-n2cncn2)c([N+](=O)[O-])c1)c1ccc(Cl)cc1	672*	.	.	7	-3	2	0
CCN(CC)c1nc2c(c(=O)[nH]c(=O)n2C)n1CCOc1ccccc1	710*	-6	13	11	3	-1	0
O=C(N/N=C/c1coc2ccc(Cl)cc2c1=O)c1ccncc1	-22	6	48	-9	1	8	.
CCC(C)N(C(=O)COC(=O)COc1c(C)cc(C)cc1C)C1CCS(=O)(=O)C1 (stereo not drawn)	2	.	.	0	-1	0	.
Cc1sc2nc(N)sc2c1C	+	-4	90*	-5	2	4	0
COCc1c(C(=O)N/N=C/c2c[nH]c3ccccc23)nnn1-c1nonc1N	3	-7	24	-23	-34	5	.
Cc1ccc(S(=O)(=O)NCC2CCCO2)cc1 (stereo not drawn)	4	-12	35	-10	1	-4	.
CCOC(=O)C1C(=O)NC(SCC(=O)Nc2nccs2)=C(C#N)C1c1ccccc1OCC (stereo not drawn)	633*	-1	4	-22	24	9	0
COC(=O)CCC(=O)OC1(C)C(=O)C2=CN(CCc3c[nH]c4ccccc34)C(c3ccc(OC)cc3)=CC2=C(Br)C1=O (stereo not drawn)	419*	.	.	-10	4	-3	0
C=CC[C@H](CC(=O)OC(C)(C)C)C(=O)OC[C@H]1CCCN1C(=O)[C@H](CC=C)CC(=O)NCCO	-3	.	.	-5	10	-1	.
O=C(CC1(CC2=NS(=O)(=O)c3ccccc3N2)CCCC1)NCCc1ccccc1	614*	-4	36	-5	-18	3	0
Cc1ccc(NC(=O)[C@@H]2CCCN2S(=O)(=O)c2ccc(Cl)cc2)cc1	76	.	.	-4	6	-2	.
Cc1cc(Cl)n2nc(C)c(-c3ccc(Cl)cc3)c2n1	.	6	-16	-3	.	-8	.
COc1cccc(/C=C2/C(=O)NN(c3ccc(Br)cc3)C2=O)c1O	528*	5	29	-11	4	-2	0
COC(=O)c1ccccc1SC(CC(=O)c1ccccc1)c1ccc(F)cc1 (stereo not drawn)	461*	-9	8	0	1	8	0
